Where “and” joins values, the source holds several entries; their conditions need not be identical. Equal entries are not always repeated. The panel holds about 83,000 compounds, 20% with a hit somewhere; the sample as a whole holds those more often.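 Cell lines were cultured in 96-well plates, exposed to a single compound concentration, and assessed for percent growth 48 hours later.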 Calls of active or inactive are those of the source. How the source made its calls: active means growth percent below 10; inactive means the rest.
What was measured:
Test in all cases: NCI-60 one-dose screen, 48 h (100 = growth as untreated, 0 = no growth, -100 = all killed)
Details in all cases: 10 µM unless noted
SR leukemia = tested on: SR leukemia
RPMI-8226 leukemia = tested on: RPMI-8226 leukemia
OVCAR-8 ovarian = tested on: OVCAR-8 ovarian
OVCAR-5 ovarian = tested on: OVCAR-5 ovarian
OVCAR-4 ovarian = tested on: OVCAR-4 ovarian
SK-OV-3 ovarian = tested on: SK-OV-3 ovarian
IGROV1 ovarian = tested on: IGROV1 ovarian
OVCAR-3 ovarian = tested on: OVCAR-3 ovarian
HS 578T breast = tested on: HS 578T breast
NCI/ADR-RES ovarian = tested on: NCI/ADR-RES ovarian
T-47D breast = tested on: T-47D breast
BT-549 breast = tested on: BT-549 breast
MDA-MB-435 melanoma = tested on: MDA-MB-435 melanoma
SW-620 colon = tested on: SW-620 colon
MCF7 breast = tested on: MCF7 breast
HCT-116 colon = tested on: HCT-116 colon
HCC-2998 colon = tested on: HCC-2998 colon
KM12 colon = tested on: KM12 colon

| SMILES | growth (SR leukemia) | growth (RPMI-8226 leukemia) | growth (OVCAR-8 ovarian) | growth (OVCAR-5 ovarian) | growth (OVCAR-4 ovarian) | growth (SK-OV-3 ovarian) | growth (IGROV1 ovarian) | growth (OVCAR-3 ovarian) | growth (HS 578T breast) | growth (NCI/ADR-RES ovarian) | growth (T-47D breast) | growth (BT-549 breast) | growth (MDA-MB-435 melanoma) | growth (SW-620 colon) | growth (MCF7 breast) | growth (HCT-116 colon) | growth (HCC-2998 colon) | growth (KM12 colon) |
| --- | --- | --- | --- | --- | --- | --- | --- | --- | --- | --- | --- | --- | --- | --- | --- | --- | --- | --- |
| O=C(O)Cc1cc(=O)[nH]n(-c2ccccc2)c1=O | 88.9% (inactive) | 117% (inactive) | 90% (inactive) | 100% (inactive) | 103% (inactive) | 98% (inactive) | 115% (inactive) | 110% (inactive) | 117% (inactive) | 115% (inactive) | 98.2% (inactive) | 103% (inactive) | 108% (inactive) | 108% (inactive) | 98.9% (inactive) | 101% (inactive) | 106% (inactive) | 107% (inactive) |
| Cc1cc(-c2ccc(N=Nc3c(C)nn(-c4ccc(S(=O)(=O)O)cc4)c3O)c(C)c2)ccc1N=Nc1ccc(O)c(C(=O)O)c1 | 86% (inactive) | 81.7% (inactive) | 95.7% (inactive) | 94.4% (inactive) | 106% (inactive) | 96.9% (inactive) | -9.24% (active) | 106% (inactive) | 91.8% (inactive) | 104% (inactive) | – | 98.5% (inactive) | 110% (inactive) | 98.8% (inactive) | 94% (inactive) | 99.8% (inactive) | 94% (inactive) | 96.1% (inactive) |
| CCOC(=O)c1csc(N)n1 | 102% (inactive) | 83.7% (inactive) and 97.4% (inactive) | 97.4% (inactive) | 106% (inactive) and 104% (inactive) | 104% (inactive) and 94.9% (inactive) | 101% (inactive) and 98% (inactive) | 56.3% (inactive) and 109% (inactive) | 108% (inactive) and 107% (inactive) | 95.1% (inactive) and 101% (inactive) | 111% (inactive) and 104% (inactive) | 104% (inactive) and 98.5% (inactive) | – | 99% (inactive) and 102% (inactive) | 104% (inactive) and 103% (inactive) | 91.8% (inactive) and 90.8% (inactive) | 107% (inactive) and 99.4% (inactive) | 115% (inactive) and 101% (inactive) | 110% (inactive) and 108% (inactive) |
| CCOC(=O)c1ccc(C(=N)N)cc1 | 103% (inactive) | 89.7% (inactive) | 105% (inactive) | 120% (inactive) | 107% (inactive) | 108% (inactive) | 107% (inactive) | 102% (inactive) | 73.8% (inactive) | 100% (inactive) | 105% (inactive) | 119% (inactive) | 109% (inactive) | 102% (inactive) | – | 106% (inactive) | 103% (inactive) | 109% (inactive) |
| O=C(O)C(Cc1ccc(OS(=O)(=O)Cc2ccccc2)cc1)NS(=O)(=O)Cc1ccccc1 (configuration not stated) | 100% (inactive) and 85.8% (inactive) | 110% (inactive) and 102% (inactive) | 105% (inactive) | 123% (inactive) and 112% (inactive) | 99.8% (inactive) and 109% (inactive) | 112% (inactive) and 120% (inactive) | 106% (inactive) and 121% (inactive) | 111% (inactive) and 109% (inactive) | 106% (inactive) | 105% (inactive) and 112% (inactive) | 101% (inactive) and 99.9% (inactive) | – | 98.7% (inactive) and 111% (inactive) | 105% (inactive) | 91.4% (inactive) and 98.4% (inactive) | 105% (inactive) and 109% (inactive) | 115% (inactive) | 101% (inactive) and 106% (inactive) |
| O=[N+]([O-])c1ccc(NC(c2ccccc2)c2ccc3cccnc3c2O)cc1 (configuration not stated) | 6.12% (active) | 22% (inactive) | 17% (inactive) | 58.9% (inactive) | 22.2% (inactive) | 34.9% (inactive) | 10.9% (inactive) | 30.7% (inactive) | 35.6% (inactive) | 11.7% (inactive) | 37.2% (inactive) | – | 32.8% (inactive) | 23.9% (inactive) | 17.3% (inactive) | 28% (inactive) | 29.8% (inactive) | 28% (inactive) |
| N#CC1c2ccccc2C=CN1C(=O)c1ccccc1 (configuration not stated) | 91.7% (inactive) and 146% (inactive) | 105% (inactive) and 159% (inactive) | 92.7% (inactive) and 85% (inactive) | 110% (inactive) and 87.5% (inactive) | 96.8% (inactive) and 89.7% (inactive) | 120% (inactive) and 128% (inactive) | 101% (inactive) and 73.9% (inactive) | 93.6% (inactive) and 95.9% (inactive) | 94.2% (inactive) and 150% (inactive) | 108% (inactive) and 107% (inactive) | 106% (inactive) and 103% (inactive) | – | 98.7% (inactive) and 87.8% (inactive) | 94.8% (inactive) and 103% (inactive) | 93.1% (inactive) and 114% (inactive) | 107% (inactive) and 92% (inactive) | 109% (inactive) and 115% (inactive) | 107% (inactive) and 91.5% (inactive) |
| CC(=O)C[n+]1ccccc1Sc1ccc(Cl)cc1 | 57.4% (inactive) | 84.7% (inactive) | 92.8% (inactive) | 148% (inactive) | 93.7% (inactive) | 109% (inactive) | 101% (inactive) | 100% (inactive) | 84.3% (inactive) | 111% (inactive) | 84.8% (inactive) | 30% (inactive) | 78% (inactive) | 91.6% (inactive) | – | 81.5% (inactive) | 128% (inactive) | 79.2% (inactive) |
| COc1ccc(CCNC(=S)NN)cc1OC | 104% (inactive) | 99% (inactive) | 103% (inactive) | 104% (inactive) | 99.3% (inactive) | 121% (inactive) | 107% (inactive) | 108% (inactive) | 102% (inactive) | 102% (inactive) | 98.8% (inactive) | – | 111% (inactive) | 99% (inactive) | 93.9% (inactive) | 84.2% (inactive) | 88.8% (inactive) | 94.2% (inactive) |
| Cc1ccc([N+](=O)[O-])cc1Br | 83% (inactive) | 108% (inactive) | 91.1% (inactive) | 89.9% (inactive) | 105% (inactive) | 96.4% (inactive) | 113% (inactive) | 107% (inactive) | 94.8% (inactive) | 108% (inactive) | 89.1% (inactive) | – | 85.6% (inactive) | 91.8% (inactive) | 97.6% (inactive) | 90.8% (inactive) | 117% (inactive) | 103% (inactive) |
| NC1=NC(c2ccccc2)N=C(Nc2ccccc2)N1 (configuration not stated) | 2.95% (active) | 95.5% (inactive) and 130% (inactive) | 97.6% (inactive) and 101% (inactive) | 101% (inactive) and 94.7% (inactive) | 117% (inactive) and 62.4% (inactive) | 94.3% (inactive) and 67.6% (inactive) | 110% (inactive) and 111% (inactive) | 9.87% (active) and -1.56% (active) | 26.1% (inactive) and 42.4% (inactive) | 111% (inactive) and 109% (inactive) | 98.4% (inactive) and 106% (inactive) | – | 18.2% (inactive) and 7.52% (active) | 84.4% (inactive) and 94.5% (inactive) | 13.7% (inactive) and 22% (inactive) | 59.9% (inactive) and 44.6% (inactive) | 93.6% (inactive) | 26.1% (inactive) and 51.7% (inactive) |
| O=C1c2ccccc2C(c2ccccc2)C1c1ccccc1 (configuration not stated) | 86.3% (inactive) | 63.4% (inactive) | 103% (inactive) | 101% (inactive) | 86.1% (inactive) | 93.5% (inactive) | 91.1% (inactive) | 105% (inactive) | 106% (inactive) | 94.8% (inactive) | 82.9% (inactive) | 131% (inactive) | 95.9% (inactive) | 90.1% (inactive) | – | 79.3% (inactive) | 95.4% (inactive) | 95.1% (inactive) |
| CC(=O)c1cc2ccccc2o1 | 98.3% (inactive) | 98.6% (inactive) | 115% (inactive) | 87.7% (inactive) | 114% (inactive) | 96.8% (inactive) | 110% (inactive) | 114% (inactive) | 108% (inactive) | 102% (inactive) | 100% (inactive) | 97.2% (inactive) | 109% (inactive) | 112% (inactive) | – | 100% (inactive) | 109% (inactive) | 109% (inactive) |

From PubChem BioAssay (NCI)
